Compound activity deposited in PubChem by National Center for Advancing Translational Sciences (NCATS).
KDM4E inh: inhibitors of human JMJD2E histone demethylase; JMJD2E catalytic domain, FDH-coupled NADH fluorescence (FDH is formaldehyde dehydrogenase); B2RXH2; Potency, µM (doses to about 57.1 µM), usual class: inhibitors; 1.6% of 230,000 active; AID 2147; active = well fitted inhibition curve with a large enough effect, not every such curve was filed as active; inconclusive = small, poorly fitted or top-dose-only effect, or another doubt; inactive = no such curve, though single readings can be large or run the other way; note: nearly all actives have a fitted effect of over 50% in size
Target sequence (B2RXH2 1-337 limits assumed): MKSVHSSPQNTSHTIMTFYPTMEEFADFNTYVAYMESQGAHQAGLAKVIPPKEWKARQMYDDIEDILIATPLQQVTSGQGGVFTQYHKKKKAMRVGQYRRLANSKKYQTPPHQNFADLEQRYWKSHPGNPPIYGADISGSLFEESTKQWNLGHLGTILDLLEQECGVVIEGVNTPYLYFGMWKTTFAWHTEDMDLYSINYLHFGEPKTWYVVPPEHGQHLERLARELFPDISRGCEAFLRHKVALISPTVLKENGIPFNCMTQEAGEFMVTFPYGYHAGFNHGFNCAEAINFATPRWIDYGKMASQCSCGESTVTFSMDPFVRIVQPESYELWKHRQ
Tau fibril FP: tau fibrillization inhibition (FP); P10636; K18 P301L tau heparin fibrillization, Alexa594 FP, 6 h; Potency, µM (series often up to 57.7 µM), hits mostly inhibitors; 0.39% of 280,000 active; note: nearly all actives have a fitted effect of over 55% in size
Target sequence (P10636 561-689 P618L limits assumed): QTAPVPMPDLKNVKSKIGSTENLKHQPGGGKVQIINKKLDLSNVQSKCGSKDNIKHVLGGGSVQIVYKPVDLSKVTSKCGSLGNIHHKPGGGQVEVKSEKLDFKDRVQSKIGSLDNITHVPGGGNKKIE
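Quantitative HTS format: compounds meet 15 uM recombinant K18 P301L tau and Alexa 594-tau tracer in 100 mM sodium acetate pH 7; 20 uM heparin triggers fibrillization at 37 C over 6 hr; FP gives the signal.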
Tau ThT inhib: tau fibrillization inhibition (ThT binding). P10636. recombinant tau K18 P301L, heparin-induced fibrillization, ThT fluorescence. Potency, µM (doses to about 57.4 µM), most hits filed as inhibitors. 2.1% of 270,000 active; note: nearly all actives have a fitted effect of over 55% in size
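Heparin-induced fibrillization of the P301L-mutant K18 repeat-domain fragment of human tau was followed by ThT binding in quantitative high-throughput format.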
Coupling enz: inhibits coupling enzyme system, counter-screen for aldolase hits; coupling enzyme system counterscreen, AmpLite Red fluorescence; activity change, negative = inhibition, % at 58.2 µM, hits read low; 0.67% of 290,000 active; AID 2472; in the data active = activity change below about -30%
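Compounds tested against the coupling enzymes alone at 57.5 uM final; readout was AmpLite Red fluorescence (525/598 nm) after 20 min at RT.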
Tau fluor counter: counter-screen for tau fibril formation inhibitors; tau K18 P301L Alexa594 fluorescence, heparin fibrillization; Potency, µM (top dose mostly 57.7 µM); 0.93% of 280,000 active; note: nearly all actives have a fitted effect of over 55% in size
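Human tau K18 P301L (15 uM unlabeled, 0.24 uM Alexa 594-labeled) in 100 mM sodium acetate pH 7 with 20 uM heparin, 6 hr at 37 C. ThT 30 uM added, 1 hr ambient; Alexa 594 FP and total fluorescence read at 555/632 nm.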
Each line names hits and unclear results; the compound was inactive in the other large screens; ! = not active in a repeat; [ ] = dose if it differs, or a comment. This is a sample that favours compounds with a hit; in the whole collection about 3% have one here. Unless noted, calls come from the whole dose curve; as a rule, active = well fitted curve in the direction sought with a large enough effect; inconclusive = small, poorly fitted or top-dose-only effect, or another doubt; inactive = no such curve, though single readings can be large; an effect the other way counts as inactive or inconclusive.

COC(=O)c1ccccc1NC(=O)c1ncoc1-c1ccco1	none (no result: KDM4E inh, Coupling enz)
CCOc1ccc(N)cc1OC	KDM4E inh inconclusive, Tau ThT inhib inconclusive, Coupling enz -33.1
Cc1cc(C)nc(NS(=O)(=O)c2ccc(Br)s2)c1	KDM4E inh inconclusive, Coupling enz -35.8
Cc1ccc(S(=O)(=O)N/N=C/c2c[nH]c3ccccc23)cc1	Tau ThT inhib inconclusive, Tau fluor counter inconclusive
CCOC(=O)C1CCN(C(=O)CN2c3ccc(C(C)C)cc3-c3ccccc3S2(=O)=O)CC1	none (no result: KDM4E inh, Coupling enz)
CCOC(=O)c1cnc2ccc(C)cc2c1Nc1ccc(N(CC)CC)cc1	Tau fibril FP inconclusive, Tau ThT inhib 13µM, Tau fluor counter inconclusive (no result: KDM4E inh, Coupling enz)
COc1ccc(-c2cc(=O)c3c(O)cc(O)c(-c4cc(-c5cc(=O)c6c(O)cc(O)cc6o5)ccc4OC)c3o2)cc1	Tau fibril FP 18µM
Cc1nnc(N/N=C/c2ccccc2F)n1N	none (no result: KDM4E inh, Tau fibril FP, Tau ThT inhib, Tau fluor counter)
O=C(/C=C\c1ccccc1)c1ccccc1O	none (no result: KDM4E inh)
O=C(CCc1ccccc1)NC(NC(=S)Nc1cccc(Cl)c1)C(Cl)(Cl)Cl (stereo unspecified)	Tau fibril FP 14µM
FC(F)(F)c1ccnc(NCc2ccc(Cl)cc2)n1	none (no result: KDM4E inh, Tau fibril FP, Tau ThT inhib, Tau fluor counter)
Cc1ccc(S(=O)(=O)Nc2cc3c(cc2NCc2ccccc2)n(C)c(=O)n3C)c(C)c1	Tau fibril FP inconclusive, Tau ThT inhib 17.8µM, Tau fluor counter inconclusive (no result: KDM4E inh, Coupling enz)
CC(Nc1cc(N2CCN(S(=O)(=O)N(C)C)CC2)ccc1[N+](=O)[O-])c1ccccc1 (stereo unspecified)	Tau ThT inhib inconclusive, Coupling enz -34.0
O=c1ccc2ccccc2[nH]1	none (no result: KDM4E inh, Tau fibril FP, Tau ThT inhib, Tau fluor counter)
Cc1cc(C)cc(NC(=O)C2CCCN(c3cnccn3)C2)c1 (stereo unspecified)	none (no result: KDM4E inh, Coupling enz)
CCCCN(C)S(=O)(=O)c1ccc(NC2=NS(=O)(=O)c3ccccc32)cc1	Tau fibril FP inconclusive (no result: KDM4E inh, Coupling enz)
COc1ccccc1NS(=O)(=O)c1cccc(NC(=O)Nc2ccc(Cl)cc2)c1	Tau fibril FP 28.2µM, Tau fluor counter inconclusive
O=c1ccc2c(OCCCCOc3ccccc3)c3ccoc3cc2o1	none (no result: KDM4E inh, Tau fibril FP, Tau ThT inhib, Tau fluor counter)
CCCN1C(=O)COc2ccc(C(=O)c3ccccc3C(=O)O)cc21	none
CCC(=O)NC1CCc2cccc(OC)c2C1 (stereo unspecified)	none (no result: KDM4E inh, Coupling enz)
COc1ccc2[nH]c(=O)c(CNc3cc(C)ccc3C)cc2c1	Tau ThT inhib inconclusive, Tau fluor counter inconclusive
CCOc1ccc(NC(=O)CSc2nc(-c3cccs3)cc(C(F)(F)F)c2C#N)cc1	none (no result: KDM4E inh, Coupling enz)
COc1ccccc1CNc1ccc(-c2nc(-c3cccnc3)no2)cc1[N+](=O)[O-]	none (no result: KDM4E inh, Coupling enz)
Cc1ccc(NC(=O)CN2C(=O)COc3ccc(S(=O)(=O)N4CCCCCC4)cc32)c(C)c1	none (no result: KDM4E inh, Coupling enz)
CCOc1ccccc1C(=O)N1CC(=O)Nc2ccc(C)cc2C1c1ccccc1 (stereo unspecified)	none (no result: KDM4E inh, Coupling enz)
Cc1ccc(C2NC(=O)NC3=C2CCc2ccccc23)cc1 (stereo unspecified)	KDM4E inh inconclusive, Tau ThT inhib inconclusive, Coupling enz -39.9
CCCSc1ncc(Cl)c(C(=O)N2CCN(c3cccc(Cl)c3)CC2)n1	none (no result: KDM4E inh, Coupling enz)
COc1cccc(Nc2ccc3cc(S(=O)(=O)N4CCC(C)CC4)ccc3n2)c1	Tau fibril FP inconclusive, Tau fluor counter 5µM[quencher] (no result: KDM4E inh, Coupling enz)
COc1cc(Nc2nc(SCc3ccccc3Cl)nc3ccccc23)cc(OC)c1	Tau fibril FP 11µM, Tau ThT inhib inconclusive, Tau fluor counter inconclusive (no result: KDM4E inh, Coupling enz)
COC(=O)C1=C(C(=O)OC)[C@@H]2Nc3ccccc3[C@@]23C[C@@H](C(=O)OC)N(S(=O)(=O)c2ccc4c(c2)OCCN4C)C3=N1	Tau fibril FP inconclusive
O=C(Nc1ccc(F)cc1F)N1CCCN(c2ccc([N+](=O)[O-])cn2)CC1	none
O=C(Nc1ccc2[nH]c(=S)sc2c1)c1ccccc1	none
O=c1cc(-c2ccc(O)cc2)oc2cc(O)cc(O)c12	KDM4E inh 11µM!, Tau fibril FP inconclusive, Tau ThT inhib 16µM, Tau fluor counter inconclusive
C(=N\Nc1ccc2ccccc2n1)/c1ccc2c(c1)OCCO2	KDM4E inh inconclusive, Tau ThT inhib inconclusive, Tau fluor counter inconclusive
Cc1nc2c(C(=O)NCCC(C)C)cnn2c(C)c1Cc1c(F)cccc1Cl	none (no result: KDM4E inh, Coupling enz)
Cc1cc(=O)n2nc(N3CCC(C(=O)Nc4ccc(C(C)C)cc4)CC3)sc2n1	Tau ThT inhib inconclusive (no result: KDM4E inh, Coupling enz)
CN1CCN(Cc2cc(COCc3ccccc3)c3cccnc3c2O)CC1	KDM4E inh 8.9µM, Tau ThT inhib inconclusive
CC1CCCN(c2ccc(C(=O)Nc3ccc4c(c3)OCO4)cc2[N+](=O)[O-])C1 (stereo unspecified)	Tau ThT inhib 7.1µM, Tau fluor counter inconclusive
Cc1cc(C)c(C(=O)/C=C/c2ccco2)c(=O)[nH]1	KDM4E inh inconclusive, Tau fibril FP inconclusive, Tau ThT inhib 22µM
O=c1oc2ccccc2c(O)c1Cc1cc(Cl)c2cccnc2c1O	KDM4E inh 5µM, Tau fibril FP inconclusive, Tau ThT inhib 14µM, Tau fluor counter inconclusive
CCOC(=O)c1c(OCC)[nH]c2c1cc(O)c1ccccc12	KDM4E inh 22µM, Tau ThT inhib 14µM, Coupling enz -49, Tau fluor counter inconclusive
COCCNC(=O)c1c[nH]c2ccc(S(=O)(=O)N3CCc4ccccc43)cc2c1=O	Tau fibril FP inconclusive, Tau fluor counter inconclusive
COC1=C/C(=C/c2c(N)n3c(nc2=O)sc2cc(S(C)(=O)=O)ccc23)C=CC1=O	Tau ThT inhib inconclusive
COc1ccc(Nc2nc(C)c(-c3ccccc3)s2)cc1	KDM4E inh inconclusive, Tau ThT inhib 5.6µM, Tau fluor counter 8.9µM[quencher]
N#Cc1ccc(NC(=O)Cn2cnc([N+](=O)[O-])c2)cc1	none (no result: KDM4E inh, Tau fibril FP, Tau ThT inhib, Tau fluor counter)
O=S(=O)(c1ccccc1Br)N(Cc1ccccc1)Cc1ccco1	none (no result: KDM4E inh, Tau fibril FP, Tau ThT inhib, Tau fluor counter)
Fc1c(F)c(F)c(N/N=C/c2c[nH]c3ccccc23)c(F)c1F	Tau fibril FP inconclusive, Tau ThT inhib 13µM, Tau fluor counter 7.1µM[quencher]
C/C(=N\N1C(=O)c2ccccc2NC1c1ccco1)c1ccccc1O (stereo unspecified)	KDM4E inh 22µM
COc1ccc(CCN(/C=C2\Sc3ccccc3C2=O)C(C)=O)cc1OC	KDM4E inh 32µM, Tau ThT inhib inconclusive
O=C(Cn1c(=O)n(Cc2nc(-c3ccccc3)no2)c(=O)c2ccccc21)Nc1cccc(C(F)(F)F)c1	Tau fibril FP 10µM, Tau fluor counter inconclusive (no result: KDM4E inh, Coupling enz)
NC[C@@H]1O[C@H](C23CC4CC(CC(C4)C2)C3)Cc2c1ccc(O)c2O	KDM4E inh 22µM, Tau ThT inhib inconclusive, Tau fluor counter inconclusive
COc1ncnc2c1NC1=C(S2)C(=NCCC(=O)O)CC(C)(C)C1	Coupling enz -48
Oc1ccc(C2CNCc3sccc32)cc1O (stereo unspecified)	KDM4E inh 25.1µM, Tau ThT inhib inconclusive (no result: Coupling enz)
